Compound activity from PubChem.
Pol kappa inh: DNA polymerase kappa (human) inhibition | Q9UBT6 | purified Pol kappa, fluorescent DNA synthesis assay, 10 min | AID 588579 | 400,000 tested, 0.53% active | Potency, µM (top dose mostly 107 µM), for inactives: at the highest dose activity, negative = inhibition, hits mostly inhibitors; note: potency is the fitted concentration of half-maximal effect; % is set by controls: 0 for no effect and ±100 for the full control effect
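Readout: fluorescence, taken kinetically at 0 and 10 min. Conditions: 10 nM Pol kappa, 15 min RT compound preincubation, 50 nM substrate final. Controls: enzyme-free buffer wells.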
Pol beta inh: blocks human DNA polymerase beta activity. 340,000 tested, 1.3% active. Pol beta primer extension/strand displacement, fluorescence kinetic. Potency, µM (series often up to 114 µM), without a hit: at the highest dose activity change, negative = inhibition, actives largely listed as inhibitors. P06746; note: potency is the fitted concentration of half-maximal effect; % is set by controls: 0 for no effect and ±100 for the full control effect
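Preincubation: enzyme (10 nM) with compound, 15 min, RT. Reaction: substrate added to 50 nM final. Reads: 0 and 10 min. Analysis: normalized, Hill fit.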
Pol iota inh: DNA polymerase iota (human) inhibition. Pol iota fluorescent replication assay, 10 min. Potency, µM (series often up to 115 µM), inactives show top-dose activity, negative = inhibition, hits mostly inhibitors. 390,000 tested, 1% active. AID 588590; note: potency is the fitted concentration of half-maximal effect
Target sequence (Q9UNA4 whole entry, looked up): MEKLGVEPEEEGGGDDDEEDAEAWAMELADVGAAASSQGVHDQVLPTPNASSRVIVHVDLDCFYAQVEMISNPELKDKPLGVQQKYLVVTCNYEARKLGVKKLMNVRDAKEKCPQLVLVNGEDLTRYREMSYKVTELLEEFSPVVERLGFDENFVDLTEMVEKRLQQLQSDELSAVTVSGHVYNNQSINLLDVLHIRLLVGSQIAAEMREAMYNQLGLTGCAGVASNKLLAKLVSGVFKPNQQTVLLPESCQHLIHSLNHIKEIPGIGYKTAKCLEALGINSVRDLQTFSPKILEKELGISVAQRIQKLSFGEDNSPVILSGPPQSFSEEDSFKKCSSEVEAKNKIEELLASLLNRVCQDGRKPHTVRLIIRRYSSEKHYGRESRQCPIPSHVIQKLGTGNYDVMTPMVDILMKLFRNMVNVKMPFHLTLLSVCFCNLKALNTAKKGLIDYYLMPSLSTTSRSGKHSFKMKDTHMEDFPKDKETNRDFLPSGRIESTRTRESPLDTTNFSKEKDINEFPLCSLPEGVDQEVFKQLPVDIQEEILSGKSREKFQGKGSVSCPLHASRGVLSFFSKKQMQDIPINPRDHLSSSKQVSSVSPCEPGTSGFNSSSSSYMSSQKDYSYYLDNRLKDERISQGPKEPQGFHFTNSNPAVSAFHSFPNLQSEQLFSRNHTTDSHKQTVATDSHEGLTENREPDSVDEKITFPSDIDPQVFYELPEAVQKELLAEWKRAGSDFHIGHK
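Pol iota at 10 nM preincubated 15 min with compounds at room temperature; reaction started with fluorescent substrate, 50 nM final. Fluorescence read kinetically at 0 and 10 min; buffer-only wells as negative control.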
POLH inh: DNA polymerase eta (human) inhibition. recombinant Pol eta, fluorescent DNA replication assay. Potency, µM (series often up to 114 µM), inactives show top-dose activity change, negative = inhibition, most hits filed as inhibitors. 390,000 tested, 1.2% active. AID 588591; note: potency is the fitted concentration of half-maximal effect; % is set by controls: 0 for no effect and ±100 for the full control effect
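Pol eta at 10 nM preincubated with compounds 15 min at room temperature; reaction started with fluorescent substrate (50 nM final) and read kinetically at 0 and 10 min.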
PI5P4Ka inh: blocks human PI5P4K alpha kinase activity. PI5P4Kalpha enzyme, ADP-Glo luminescence, 60 min; active compounds read low. max response, %. 330,000 tested, 1.2% active. AID 652105; active = max response of -50% or lower; inconclusive = between -30% and -50%; inactive = -30% or higher; note: value at the top dose of about 77 µM; % is set by controls: 0 for no effect and ±100 for the full control effect
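Single end-point luminescence (ADP-Glo) quantified ADP from PI5P4Kalpha turnover; ATP 5 microM final, 1 h at RT, 0.1% CHAPS and 0.28 mM EGTA in HEPES pH 7.4.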
WRN helicase inh: blocks human WRN helicase | Potency, µM (titrated, usually from 114 µM), without a hit: at the top dose activity change, negative = inhibition, usual class: inhibitors | 360,000 tested, 0.46% active | Q14191 | WRN helicase unwinding, fluorescent forked duplex, kinetic; note: potency is the fitted concentration of half-maximal effect; % is set by controls: 0 for no effect and ±100 for the full control effect; nearly all actives have a fitted effect of over 55% in size
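Kinetic red-fluorescence monitoring (525/598 nm) tracks WRN helicase activity after 100 nM fluorophore-quencher forked duplex and 2 mM ATP are added to 20 nM enzyme pretreated 15 min at room temperature with compound.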
Active calls of the source: *; [ ] = another dose, or the depositor's remark. In the library only some 2.8% were active in any assay of this set; here they are far more common. Unless noted, calls come from the whole dose curve; as a rule, active = well fitted curve in the direction sought with a large enough effect; inconclusive = small, poorly fitted or top-dose-only effect, or another doubt; inactive = no such curve, though single readings can be large; an effect the other way counts as inactive or inconclusive.

What do the screens show for `Cc1c(O)nc2sc3ccccc3n2c1=O`?
Pol beta inh: -4%

How did O=C(COC(=O)c1ccc([N+](=O)[O-])o1)NCc1ccccc1 do in these assays?
Pol kappa inh: -24%; Pol iota inh: inconclusive; POLH inh: 50µM*; PI5P4Ka inh: 6; WRN helicase inh: -20%

How did CC(=O)c1ccc(OCCCC(=O)NCC(c2ccco2)N(C)C)cc1 (centres undefined) do in these assays?
Pol kappa inh: -5%; Pol beta inh: -2%; Pol iota inh: 10%; POLH inh: 13%; WRN helicase inh: -3%

Results for COc1cc(NC(=O)N2CCC(CN3CCCCCC3)CC2)cc(OC)c1OC ?
Pol kappa inh: 0%; Pol beta inh: 4%; Pol iota inh: 4%; POLH inh: -18%

What do the screens show for `COC(=O)c1ccn(CC(=O)NC2CCCCC2)n1`?
Pol kappa inh: -21%; Pol beta inh: 40µM*; Pol iota inh: -20%; POLH inh: inconclusive; PI5P4Ka inh: -20; WRN helicase inh: -1%

How did Cc1ccc(NC(=O)Cn2nnc(C(=O)NCc3ccccc3)c2N)cc1C do in these assays?
Pol kappa inh: -4%; Pol beta inh: -14%; Pol iota inh: inconclusive; POLH inh: inconclusive; PI5P4Ka inh: -1; WRN helicase inh: -1%

How did Cc1ccc(-n2nnnc2CNC(=O)c2cc(C(F)(F)F)cc(C(F)(F)F)c2)cc1C do in these assays?
Pol kappa inh: -17%[60.1 µM]; Pol beta inh: -15%; Pol iota inh: -16%; POLH inh: -17%

Results for Cn1c(=O)c(C#N)c(-c2ccc(F)cc2)c2cc(C(=O)c3cc(Cl)cc(Cl)c3O)cnc21 ?
Pol kappa inh: -52%; Pol beta inh: inconclusive; Pol iota inh: inconclusive; POLH inh: 40µM*; PI5P4Ka inh: inconclusive; WRN helicase inh: -4%[11.6 µM]

Results for COc1cccc(C(=O)NN2CC(O)=C(c3nc4ccccc4s3)C2=N)c1 ?
Pol kappa inh: -39%; Pol beta inh: inconclusive; Pol iota inh: inconclusive; POLH inh: -11%; PI5P4Ka inh: 2; WRN helicase inh: -15%

What do the screens show for `C/C=C/C=C/[C@H]1Cc2cc(O)cc(O)c2O1`?
Pol beta inh: 50µM*

What do the screens show for `Cc1cc2c(c(=O)o1)C1(C(=O)N(CC(=O)O)c3ccccc31)C(C#N)=C(N)O2` (centres undefined)?
Pol kappa inh: inconclusive; Pol beta inh: inconclusive; Pol iota inh: inconclusive; POLH inh: 20µM*; PI5P4Ka inh: -25; WRN helicase inh: -30%

How did CC(=O)Nc1ccc(S(=O)(=O)Nc2cccc(-n3cnnn3)c2)cc1 do in these assays?
Pol kappa inh: -2%; Pol beta inh: 30%; Pol iota inh: 38%; POLH inh: -3%; PI5P4Ka inh: 0; WRN helicase inh: -6%

What do the screens show for `Cc1ccc(Cn2c(SCC(=O)NCc3ccco3)nc3ccsc3c2=O)cc1`?
Pol kappa inh: -24%; Pol beta inh: -21%; Pol iota inh: 100µM*; POLH inh: 6%; WRN helicase inh: -3%

How did CC12CCC3c4ccc(O)c([N+](=O)[O-])c4CCC3C1CCC2=O (centres undefined) do in these assays?
POLH inh: -6%; PI5P4Ka inh: -59*; WRN helicase inh: -6%

How did CCS(=O)(=O)c1cccc(C(=O)Nc2ccc(-c3nc4ccccc4s3)c(O)c2)c1 do in these assays?
Pol kappa inh: -5%[60.1 µM]; Pol beta inh: 20µM*; Pol iota inh: inconclusive; POLH inh: inconclusive

How did O=[N+]([O-])c1ccc(Cl)c(-c2ccc(/C=N/n3cnnc3)o2)c1 do in these assays?
Pol kappa inh: inconclusive; Pol beta inh: 25µM*; Pol iota inh: inconclusive; POLH inh: inconclusive; PI5P4Ka inh: -1; WRN helicase inh: inconclusive

What do the screens show for `Oc1ccc(NCc2ccccc2OCc2ccccc2)cc1`?
Pol kappa inh: -11%; Pol beta inh: 5%; Pol iota inh: 7.1µM*; POLH inh: inconclusive; PI5P4Ka inh: -19; WRN helicase inh: -17%

Results for CC1=CC(=O)C=CC1=Nc1ccc(N(C)C)cc1 ?
PI5P4Ka inh: -95*; WRN helicase inh: -2%[57.1 µM]

Results for CCc1ccc(NC(=O)CN(Cc2ccccc2)S(=O)(=O)c2ccc3nc(C)sc3c2)cc1 ?
Pol kappa inh: -19%; Pol beta inh: -23%; Pol iota inh: -6%; POLH inh: -16%

What do the screens show for `COc1cccc(CNC(=O)c2cccc(N3CCCS3(=O)=O)c2)c1`?
Pol kappa inh: 9%; Pol beta inh: 7%; Pol iota inh: 42%; POLH inh: -6%

Results for O=C(NCCO)c1cc2ccccc2cc1O ?
Pol kappa inh: 2%; Pol beta inh: -12%; Pol iota inh: -6%; POLH inh: -7%; WRN helicase inh: -6%

What do the screens show for `O=C(c1ccco1)N1CCC2(CC1)CCN(c1ccncc1)CC2`?
Pol kappa inh: -1%[60.1 µM]

What do the screens show for `Cc1ccc(OCC(=O)NCC2(N3CCOCC3)CCCCC2)cc1C`?
Pol kappa inh: inconclusive; Pol beta inh: 3%; Pol iota inh: 89µM*; POLH inh: -14%

What do the screens show for `COc1ccc(C2=NN(C(=O)CSc3nc4ncc(Cl)cc4[nH]3)C(c3ccco3)C2)cc1` (centres undefined)?
Pol kappa inh: 89µM*; Pol beta inh: 11%; Pol iota inh: 45µM*; POLH inh: -11%; PI5P4Ka inh: -30; WRN helicase inh: -28%

How did CCc1ccc(NC(=O)Cn2c(=O)n(Cc3nc(C)no3)c(=O)c3cc4c(cc32)OCO4)cc1 do in these assays?
Pol kappa inh: 8%; Pol beta inh: 1%; Pol iota inh: 22%; POLH inh: 11%

How did CCC(C)NC(=O)CSc1nc2cc3c(cc2c(=O)n1CCCCCC(=O)NCc1ccc(OC)cc1)OCO3 (centres undefined) do in these assays?
Pol kappa inh: 3%[60.1 µM]; Pol beta inh: -14%; Pol iota inh: 11%; POLH inh: -12%

Results for O=C1C(C=Nc2ccccc2O)=C(O)c2ccccc21 ?
Pol kappa inh: 0%; Pol beta inh: 35µM*; Pol iota inh: 8%; POLH inh: -11%; WRN helicase inh: -15%
